Results reported in PubChem BioAssay AID1159580 (chemical genetic matrix, 2015).
Several values for one entry are separate records, joined by “and”; a condition that tells them apart may be missing. Equal entries are not always repeated. The campaign covered roughly 5,500 compounds. About 2,000 (36%) were called active. Not shown: some 18% with an inconclusive outcome. Rule as the data show it: active = normalized growth mostly below about 0.91 (no sharp cut-off); inconclusive = no clear call, values can overlap the other calls; inactive = mostly above about 0.92. This is one part of the list.

Test: chemical genetic growth profiling, strain panel (AID 1159580);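 also: tested at 20 µM; growth read once vehicle control cultures reached saturation at 30 °C; 1 = growth at the plate median or of vehicle wells; lower values mean less growth of the strain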
Details: S. cerevisiae deletion strains, growth OD

Measured: normalized growth

Nc1cc(-c2ccncc2)c[nH]c1=O
inactive: locus YBR021W, strain FUR4, hits give low values 0.952 | locus YBR171W, strain sec66, hits give low values 0.966 | locus YBR229C, strain ROT2, hits give low values 0.952 | locus YCL029C, strain bik1, hits give low values 0.988 | locus YCR088W, strain abp1, hits give low values 0.925 | locus YDL005C, strain med2, hits give low values 0.971 | locus YDL035C, strain GPR1, hits give low values 0.907 | locus YDL040C, strain nat1, hits give low values 0.936 | locus YDL074C, strain BRE1, hits give low values 0.913 | locus YDL101C, strain DUN1, hits give low values 0.994 | locus YDL185W, strain tfp1, hits give low values 0.973 | locus YDL192W, strain arf1, hits give low values 0.974 | locus YDR001C, strain nth1, hits give low values 0.972 | locus YDR101C, strain arx1, hits give low values 0.977 | locus YDR137W, strain rgp1, hits give low values 0.976 | locus YDR159W, strain sac3, hits give low values 0.928 | locus YDR162C, strain NBP2, hits give low values 0.949 | locus YDR195W, strain ref2 0.951 | locus YDR335W, strain msn5, hits give low values 0.934 | locus YDR502C, strain sam2, hits give low values 0.926 | locus YEL037C, strain rad23, hits give low values 0.937 | locus YEL061C, strain CIN8, hits give low values 0.98 | locus YER015W, strain faa2, hits give low values 0.993 | locus YER110C, hits give low values 0.983 | locus YER111C, strain swi4, hits give low values 0.979 | locus YER155C, strain BEM2, hits give low values 0.963 | locus YGL078C, strain dbp3, hits give low values 0.976 | locus YGL167C, strain pmr1, hits give low values 0.974 | locus YGL227W, strain vid30, hits give low values 0.96 | locus YGR135W, strain pre9, hits give low values 0.945 | locus YGR229C, strain SMI1, hits give low values 0.923 | locus YHR030C, strain SLT2, hits give low values 0.959 and 1.04 | locus YHR079C, strain IRE1 (second series), hits give low values 0.988 | locus YHR079C, strain IRE1, hits give low values 1.04 | locus YHR094C, strain hxt1, hits give low values 0.978 | locus YHR129C, strain ARP1, hits give low values 0.961 | locus YHR200W, strain rpn10, hits give low values 0.974 | locus YIL073C, strain SPO22, hits give low values 0.713 | locus YIL125W, strain kgd1, hits give low values 0.982 | locus YIR030C, strain dcg1, hits give low values 0.988 | locus YJL092W, strain hpr5, hits give low values 0.923 | locus YJL095W, strain BCK1, hits give low values 0.961 and 1.01 | locus YJL115W, strain asf1, hits give low values 0.932 | locus YJL129C, strain trk1, hits give low values 0.94 | locus YJL134W, strain LCB3, hits give low values 0.994 | locus YJL154C, strain vps35, hits give low values 0.964 | locus YJL168C, strain set2, hits give low values 0.986 | locus YJL187C, strain SWE1 (second series), hits give low values 0.96
active: locus YAL021C, strain ccr4, hits give low values 0.86 | locus YAL026C, strain drs2, hits give low values 0.802 | locus YAL030W, strain snc1, hits give low values 0.885 | locus YBL061C, strain skt5, hits give low values 0.899 | locus YBR009C, strain hhf1, hits give low values 0.671 | locus YBR023C, strain chs3, hits give low values 0.832 | locus YBR231C, strain swc5, hits give low values 0.562 | locus YBR279W, strain paf1, hits give low values 0.63 | locus YCL011C, strain gbp2, hits give low values 0.833 | locus YCL016C, strain dcc1, hits give low values 0.567 | locus YCL061C, strain MRC1, hits give low values 0.901 | locus YCL069W, strain vba3, hits give low values 0.757 | locus YDL134C, strain PPH21, hits give low values 0.823 | locus YDR069C, strain doa4, hits give low values 0.885 | locus YDR297W, strain sur2, hits give low values 0.856 | locus YDR318W, strain mcm21, hits give low values 0.809 | locus YDR334W, strain swr1, hits give low values 0.664 | locus YDR388W, hits give low values 0.919 | locus YDR392W, strain spt3, hits give low values 0.265 | locus YEL003W, strain gim4, hits give low values 0.624 | locus YEL061C, strain CIN8 (second series), hits give low values 0.787 | locus YER016W, strain bim1, hits give low values 0.672 | locus YER155C, strain BEM2 (second series), hits give low values 0.368 | locus YER167W, strain BCK2, hits give low values 0.86 | locus YFR010W, strain ubp6, hits give low values 0.863 | locus YGL086W, strain mad1, hits give low values 0.872 | locus YGL173C, strain kem1, hits give low values 0.715 | locus YGL240W, strain doc1, hits give low values 0.684 | locus YGL248W, strain PDE1, hits give low values 0.678 | locus YGL253W, strain hxk2, hits give low values 0.523 | locus YGR078C, strain PAC10, hits give low values 0.527 | locus YGR252W, strain gcn5, hits give low values 0.706 | locus YHR013C, strain ard1, hits give low values 0.506 | locus YHR027C, strain rpn1, hits give low values 0.872 | locus YHR142W, strain chs7, hits give low values 0.705 | locus YIL066C, strain RNR3, hits give low values 0.74 | locus YJL095W, strain BCK1 (second series), hits give low values 0.714 | locus YJL164C, strain tpk1, hits give low values 0.69 | locus YJL166W, strain qcr8, hits give low values 0.539 | locus YJL187C, strain SWE1, hits give low values 0.755
